# Test results published in PubChem BioAssay (NCI).
# The panel holds about 83,000 compounds, 20% with a hit somewhere; the sample as a whole holds those more often.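 Activity criterion: percent growth below 10, measured after cells in 96-well plates were exposed to a single compound concentration for 48 hours.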 A number with no mark means an inactive call. Active and inactive are the calls of the source.
# System: HL-60(TB) leukemia
# Test: NCI-60 one-dose screen, 48 h (100 = growth as untreated, 0 = no growth, -100 = all killed)
# Conditions: 10 µM unless noted
row,SMILES,growth
1,CCOC(=O)C1=C(C)N=c2s/c(=C\c3ccccc3O)c(=O)n2C1c1ccc(OC)c2ccccc12 (centres undefined),-48.6% (active)
2,CC(=O)N1N=C(c2ccc(Cl)cc2)CC1c1c(C)nn(-c2ccccc2)c1N(C)Cc1ccccc1 (centres undefined),82.4%
3,CC/C=C\C[C@H](O)C/C=C1/C(=O)C=C[C@@H]1C/C=C\CCCC(=O)O,75.2%
4,CCC1=C(c2ccc(OC)cc2)C(C)Oc2cc(OC(C)=O)ccc21 (centres undefined),56.7%
5,COc1cc(CC(=O)c2ccc(O)c(OC)c2)ccc1O,87%
6,COc1ccc(C2=Nc3c/c(=C\c4c(O)[nH]c5cc(Cl)ccc45)ccc3=N2)cc1,12.4%
7,O=C1c2c(O)cc(O)cc2OC(c2ccc(O)c(O)c2)C1O (centres undefined),110%
8,COc1cc(-c2csc(NC(=O)Nc3ccc(Cl)c(C(F)(F)F)c3)n2)cc(OC)c1OC,-6.26% (active)
9,COc1ccc(C(=O)/C=C/Nc2cc(-c3ccccc3)nn2-c2ccccc2)cc1,93.2%
10,NC1=NN(O)C2=CC([N+](=O)[O-])C=CC2=N1 (centres undefined),103%
11,[2H]C1([2H])NC([2H])([2H])C([2H])([2H])N(c2ccc(Nc3ncc4cc(C(=O)N(C)C)n(C5CCCC5)c4n3)nc2)C1([2H])[2H],22.7%
12,CC(=O)O[C@]1(C(C)=O)CC[C@H]2[C@@H]3C=C(Cl)C4=CC(=O)CC[C@]4(C)[C@H]3CC[C@@]21C,104%
13,Cn1cccc1/C=C1\C(=O)Nc2ccccc21,103%
14,Cc1ccc(/C=C2/C(=O)Nc3cc(Cl)c(-c4csc(N)n4)cc32)cc1,22.2%
